The record followed here is PubChem BioAssay.

SMILES strings stand for the structures. Calls of active or inactive are those of the source.

Test [1] in a line: binders of probe aFSTL3 on microarray, primary screen, stem cell growth factor project, biochemical, small-molecule microarray, fluorescence 635/667 (AID 1064).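 Further: measures binding of the biotinylated anti-FSTL3 antibody to printed compounds.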 The conditions noted are these: higher = more signal.
Test [2] is described as follows: binders from COS7 lysate, DM2A8 probe, primary screen, torsin A project, cell lysate, small-molecule microarray, fluorescence 635/667 (AID 1065). The conditions noted are these: higher = more signal, COS7 lysate expressing mutant human TOR1A.
Test [3] can be described thus: binders of probe aFGF2 on microarray, primary screen, stem cell growth factor project, biochemical, small-molecule microarray, fluorescence 635/667 (AID 1067).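 Further: measures binding of biotinylated aFGF2 protein to printed compounds on slides; z-score merges feature fluorescence and signal-to-noise across triplicate slides.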 Particulars: higher = more signal.
Test [4] in a line: binders of probe aFGF10 on microarray, primary screen, stem cell growth factor project, biochemical, small-molecule microarray, fluorescence 635/667 (AID 1071).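 Further: score merges 667 nm spot intensity and signal to noise from triplicate slides.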 Particulars: higher = more signal.
The target in test [5] is Neurogenic locus notch homolog protein 2 (Homo sapiens) (UniProt Q04721). Kind of test: Notch2 binders on small-molecule microarrays, primary screen, biochemical, small-molecule microarray, 635 nm fluorescence, stem cell growth factors (AID 1073). The conditions noted are these: Notch2 binding, higher = more signal.
Test [6] has as its target Pro-neuregulin-1, membrane-bound isoform (Homo sapiens) (UniProt Q02297). Kind of test: NRG1 binders on small-molecule microarrays, primary screen, psychiatric disease protein project, biochemical, small-molecule microarray, fluorescence 635/667 (AID 1075).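 Further: score combines 667 nm spot fluorescence with signal to noise.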 Particulars: NRG1 binding, 635 nm fluorescence, higher = more signal.
The test system of test [7] is Neuregulin-1 EGF-like domain. Kind of test: binders of neuregulin-1 EGF-like domain, primary screen, biochemical, small-molecule microarray, 635 nm fluorescence (AID 1081).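 Further: binding of the protein to compounds printed on small-molecule microarray slides.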 The conditions noted are these: small-molecule microarray binding, higher = more signal.
Test [8] can be described thus: FRG1 promoter luciferase signal modulators, primary screen, FRG1 inhibition for FSHD, cell-based, C2C12 myotubes, firefly/Renilla luciferase, luminescence (AID 1084). The conditions noted are these: higher = more signal, called active from +8 up or from −8 down.
Test [9] can be described thus: binders of probe aFST on microarray, primary screen, stem cell growth factor project, biochemical, small-molecule microarray, fluorescence 635/667 (AID 1086).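 Further: score merges 667 nm fluorescence with signal-to-noise of each printed compound spot.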 Particulars: higher = more signal.
A short description of test [10]: binders of probe aHhip on microarray, primary screen, stem cell growth factor project, biochemical, small-molecule microarray, fluorescence 635/667 (AID 1087).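 Further: score merges spot fluorescence at 667nm with spot signal to noise ratio.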 Particulars: higher = more signal.
Test [11] has as its system PRMT1 (protein arginine N-methyltransferase 1). Kind of test: PRMT1 binders on small-molecule microarrays, primary screen, biochemical, small-molecule microarray, 635 nm fluorescence (AID 1088).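 Further: binding of Prmt1 protein to compounds spotted on small-molecule microarray slides.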 Particulars: small-molecule microarray binding, higher = more signal.
A short description of test [12]: yeast growth modulation, basal conditions, primary screen, YJM789 clinical isolate, OD600, 24 h (AID 1089).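 Further: growth of clinical yeast isolate S. cerevisiae YJM 789 seeded 1000 cells per well; test concentration not given here.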 The conditions noted are these: S. cerevisiae YJM789 growth, higher = more signal, called active from +8 up or from −8 down.
Test [13] can be described thus: fission yeast growth modulation, primary screen, strain 972, OD600, 24 h, no modulator (AID 1090).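 Further: basal condition with compound alone and no growth modifier present; test concentration not given here.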 The conditions noted are these: S. pombe 972 growth, higher = more signal, called active from +8 up or from −8 down.
Test [14] in a line: S. cerevisiae growth modulation with rapamycin, primary screen, strain BY4716, OD600, 96 h (AID 1091). Further: test concentration not given here. The conditions noted are these: higher = more signal, called active from +8 up or from −8 down.
For test [15], the target named is Torsin-1A-interacting protein 2 (Homo sapiens) (UniProt Q8NFQ8). Kind of test: LULL1 binders on small-molecule microarray, primary screen, cell lysate, human LULL1 lysate, 635/667 nm fluorescence (AID 1092).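 Further: score merges per-feature 667 nm fluorescence with signal-to-noise.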 Particulars: hLULL1 lysate binding, 635 nm fluorescence, higher = more signal.
The nature of test [16]: E. coli growth modulation, two-sided OD650, primary screen, E. coli filamentation project, strain DRC41, 24 h (AID 1093).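 Further: MC1000 strain lacking acrAB efflux and sulA so SOS filamentation is blocked; test concentration not given here.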 The conditions noted are these: OD650, 24 h, higher = more signal, called active from +8 up or from −8 down.
The nature of test [17]: small-molecule microarray binders of probe aLefty2, primary screen, biochemical, biotinylated probe, 635/667 nm fluorescence (AID 1094).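 Further: score merges spot fluorescence near 667 nm with spot signal-to-noise ratio.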 The conditions noted are these: higher = more signal.
The subject of test [18] is Noggin (protein binding on small-molecule microarray). Kind of test: Noggin binders on small-molecule microarray, primary screen, biochemical, 635/667 nm fluorescence (AID 1095).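 Further: score merges 667 nm feature fluorescence with signal to noise over triplicate slides.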 The conditions noted are these: 635 nm fluorescence, higher = more signal.
Test [19] concerns the target Neurogenic locus notch homolog protein 3 (Homo sapiens) (UniProt Q9UM47). Kind of test: NOTCH3 binders on small-molecule microarray, primary screen, biochemical, 635/667 nm fluorescence (AID 1096). Particulars: NOTCH3 binding, 635 nm fluorescence, higher = more signal.
A short description of test [20]: small-molecule microarray binders of probe aEGFR, primary screen, biochemical, biotinylated probe, 635/667 nm fluorescence (AID 1097).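 Further: probe is a biotinylated anti-EGFR antibody binding compounds printed on slides; score combines fluorescence near 667 nm and signal to noise of each spot.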 Particulars: higher = more signal.

Neurogenic locus notch homolog protein 2 (Homo sapiens), sequence (Q04721 whole entry, looked up, canonical isoform): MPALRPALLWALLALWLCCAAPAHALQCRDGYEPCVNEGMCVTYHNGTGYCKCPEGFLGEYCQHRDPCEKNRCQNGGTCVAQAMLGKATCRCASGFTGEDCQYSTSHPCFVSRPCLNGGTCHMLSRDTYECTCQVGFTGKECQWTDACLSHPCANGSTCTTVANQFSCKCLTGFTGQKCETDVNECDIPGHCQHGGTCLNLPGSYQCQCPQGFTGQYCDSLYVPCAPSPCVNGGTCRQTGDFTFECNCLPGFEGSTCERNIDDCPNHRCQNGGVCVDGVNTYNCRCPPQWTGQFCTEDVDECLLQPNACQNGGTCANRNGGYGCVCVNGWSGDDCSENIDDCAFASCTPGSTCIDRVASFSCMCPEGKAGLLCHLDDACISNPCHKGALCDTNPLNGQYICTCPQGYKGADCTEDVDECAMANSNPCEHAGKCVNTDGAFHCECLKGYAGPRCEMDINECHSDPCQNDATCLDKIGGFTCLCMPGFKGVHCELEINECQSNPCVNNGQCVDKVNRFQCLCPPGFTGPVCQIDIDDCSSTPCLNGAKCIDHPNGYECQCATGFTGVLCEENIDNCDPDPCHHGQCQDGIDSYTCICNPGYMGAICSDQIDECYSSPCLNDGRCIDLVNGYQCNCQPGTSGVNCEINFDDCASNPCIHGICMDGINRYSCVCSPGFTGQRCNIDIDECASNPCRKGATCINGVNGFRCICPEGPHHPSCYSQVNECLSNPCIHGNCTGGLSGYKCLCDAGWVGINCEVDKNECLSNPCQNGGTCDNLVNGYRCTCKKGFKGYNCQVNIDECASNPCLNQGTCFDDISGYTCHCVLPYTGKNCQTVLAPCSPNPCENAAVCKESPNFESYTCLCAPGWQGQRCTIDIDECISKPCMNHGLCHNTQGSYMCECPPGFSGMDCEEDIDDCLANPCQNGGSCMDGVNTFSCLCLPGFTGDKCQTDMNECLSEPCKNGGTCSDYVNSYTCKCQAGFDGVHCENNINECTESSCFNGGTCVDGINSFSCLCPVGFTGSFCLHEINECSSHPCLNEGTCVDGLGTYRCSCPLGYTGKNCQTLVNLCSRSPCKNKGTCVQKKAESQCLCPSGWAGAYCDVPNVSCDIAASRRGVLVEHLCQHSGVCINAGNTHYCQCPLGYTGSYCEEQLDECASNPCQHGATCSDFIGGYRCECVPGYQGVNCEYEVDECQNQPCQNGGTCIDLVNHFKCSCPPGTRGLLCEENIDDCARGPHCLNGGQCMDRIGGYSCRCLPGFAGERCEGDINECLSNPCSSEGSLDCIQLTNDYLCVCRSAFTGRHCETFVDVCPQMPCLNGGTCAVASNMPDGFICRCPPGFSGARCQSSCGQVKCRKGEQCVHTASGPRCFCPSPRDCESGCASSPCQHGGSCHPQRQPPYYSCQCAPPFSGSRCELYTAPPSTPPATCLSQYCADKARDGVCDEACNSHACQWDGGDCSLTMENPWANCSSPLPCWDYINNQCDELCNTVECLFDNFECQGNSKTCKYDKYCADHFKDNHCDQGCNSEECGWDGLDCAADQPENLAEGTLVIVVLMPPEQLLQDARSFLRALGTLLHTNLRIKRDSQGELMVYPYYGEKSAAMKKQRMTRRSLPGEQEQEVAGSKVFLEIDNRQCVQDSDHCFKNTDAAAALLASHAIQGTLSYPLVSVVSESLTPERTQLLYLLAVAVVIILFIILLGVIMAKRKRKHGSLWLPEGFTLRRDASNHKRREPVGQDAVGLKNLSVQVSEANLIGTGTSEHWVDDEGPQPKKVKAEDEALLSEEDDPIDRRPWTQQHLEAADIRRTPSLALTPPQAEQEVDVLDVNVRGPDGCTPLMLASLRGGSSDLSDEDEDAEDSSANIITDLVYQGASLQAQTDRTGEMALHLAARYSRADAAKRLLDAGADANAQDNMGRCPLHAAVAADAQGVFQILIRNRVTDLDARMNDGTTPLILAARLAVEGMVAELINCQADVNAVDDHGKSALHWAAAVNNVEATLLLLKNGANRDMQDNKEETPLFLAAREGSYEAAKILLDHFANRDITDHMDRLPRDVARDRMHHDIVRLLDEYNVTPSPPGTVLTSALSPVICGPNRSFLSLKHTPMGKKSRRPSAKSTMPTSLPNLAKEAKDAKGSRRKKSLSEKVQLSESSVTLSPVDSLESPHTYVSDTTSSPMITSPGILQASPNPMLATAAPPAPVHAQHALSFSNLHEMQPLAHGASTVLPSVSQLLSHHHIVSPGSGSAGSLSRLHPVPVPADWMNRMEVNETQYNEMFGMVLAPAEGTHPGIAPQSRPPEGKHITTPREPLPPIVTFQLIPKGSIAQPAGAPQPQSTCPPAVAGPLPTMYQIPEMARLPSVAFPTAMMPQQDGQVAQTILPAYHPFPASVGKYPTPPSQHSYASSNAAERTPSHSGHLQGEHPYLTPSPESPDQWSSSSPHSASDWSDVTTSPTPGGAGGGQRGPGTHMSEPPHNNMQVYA
Pro-neuregulin-1, membrane-bound isoform (Homo sapiens), sequence (Q02297 whole entry, looked up, the tested form may be a part, canonical isoform): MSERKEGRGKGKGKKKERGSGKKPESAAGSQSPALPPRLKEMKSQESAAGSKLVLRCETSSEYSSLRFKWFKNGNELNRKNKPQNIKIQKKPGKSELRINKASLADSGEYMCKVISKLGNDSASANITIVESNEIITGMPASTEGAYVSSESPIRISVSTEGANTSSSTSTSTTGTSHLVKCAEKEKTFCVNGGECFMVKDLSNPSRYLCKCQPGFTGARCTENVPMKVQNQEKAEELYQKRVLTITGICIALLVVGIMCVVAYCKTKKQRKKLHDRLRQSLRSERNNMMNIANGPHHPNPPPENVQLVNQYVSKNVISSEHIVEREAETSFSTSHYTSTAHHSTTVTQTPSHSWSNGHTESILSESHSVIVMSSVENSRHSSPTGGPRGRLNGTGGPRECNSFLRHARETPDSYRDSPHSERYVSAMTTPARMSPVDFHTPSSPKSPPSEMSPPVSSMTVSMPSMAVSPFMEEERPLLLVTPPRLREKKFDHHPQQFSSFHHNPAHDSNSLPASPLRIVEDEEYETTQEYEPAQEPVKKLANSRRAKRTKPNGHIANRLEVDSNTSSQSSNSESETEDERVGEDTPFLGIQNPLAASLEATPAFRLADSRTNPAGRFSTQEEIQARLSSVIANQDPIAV
Torsin-1A-interacting protein 2 (Homo sapiens), sequence (Q8NFQ8 whole entry, looked up): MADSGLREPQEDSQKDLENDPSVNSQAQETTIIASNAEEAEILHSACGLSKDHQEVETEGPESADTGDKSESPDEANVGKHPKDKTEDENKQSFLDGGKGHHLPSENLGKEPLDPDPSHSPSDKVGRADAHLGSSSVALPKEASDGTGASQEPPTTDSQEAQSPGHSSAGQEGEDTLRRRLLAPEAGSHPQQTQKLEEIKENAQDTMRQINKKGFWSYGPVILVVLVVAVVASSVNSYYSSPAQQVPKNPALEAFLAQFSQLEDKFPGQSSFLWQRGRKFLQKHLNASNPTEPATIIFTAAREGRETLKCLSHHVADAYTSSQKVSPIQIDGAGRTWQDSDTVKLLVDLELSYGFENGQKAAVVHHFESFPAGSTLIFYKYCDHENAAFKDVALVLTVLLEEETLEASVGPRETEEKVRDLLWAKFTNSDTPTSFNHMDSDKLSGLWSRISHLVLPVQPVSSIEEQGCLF

With `C=CCNC(=O)[C@H]1[C@@H]2C(=O)O[C@@H](c3ccccc3)[C@@H](c3ccccc3)N2[C@@H](c2ccc(OCCO)cc2)[C@]12C(=O)N(C(=O)OCCOC)c1ccc(C#CC3=CCCCC3)cc12`, the composite z-score in test [1] is -0.0822; in test [2], 0.967; in test [3], -0.0711; in test [4], 1.13; in [5], 0.844; in test [6], 1.43. Further, the composite z-score was 1.28 in test [7]; 0.344 in test [9]; -0.0296 in [10]; 1.55 in test [11]; 2.76 in test [15]; -0.0477 in [17]. The composite z-score was 0.826 in test [18], 1.09 in test [19] and -0.0237 in [20]. In addition, the z-score in test [8] is -0.974 (inactive); in test [12] it was 0.573 (inactive); in [13], 0.656 (inactive); in test [14], 2.97 (inactive); in test [16], 1.89 (inactive).

Take `C[C@H]1ON(c2ccccc2)[C@@H](c2ccccc2)[C@@H]1C(=O)N1C(=O)OC[C@@H]1c1ccccc1`: the composite z-score in [1] is -0.331; in test [2], -0.111; in [3] it was -0.019; in test [4], 0.602; in test [5], 0.527; in [6], 0.211. In addition, the composite z-score in test [7] was 0.656; in [9], 0.0477; in test [10], -0.374; in test [11], 0.648; in [15] it was 0.352; in test [17], -0.159. In addition, the composite z-score in [18] is 0.743; in [19], 0.848; in [20], -0.0409. In addition, the z-score in [8] was 0.84 (inactive); in [12], 0.386 (inactive); in test [13], -0.0839 (inactive); in test [14], -0.299 (inactive); in test [16] it was -0.0337 (inactive).

On to `O=C1CSC(c2cccc([N+](=O)[O-])c2)N1c1ccccc1` (stereo not given), for which the composite z-score in [1] was 0.315; in [2] it was -0.0123; in [3], -0.0161; in test [4], 0.508; in test [5], 0.839; in test [6], 0.146. For the same compound, the composite z-score in [7] was 0.979; in test [9] it was -0.0692; in test [10] it was -0.0994; in test [11], 0.0447; in test [15] it was 0.517; in test [17], -0.0163. The composite z-score in [18] was found to be 0.36; in [19] it was 0.201; in test [20], 0.0093. Further, the z-score in test [8] is -0.239 (inactive); in [12], -0.0876 (inactive); in test [13] it was 0.616 (inactive); in test [14], 1.09 (inactive); in test [16], 0.666 (inactive).

As for `COCCOC(=O)N1C(=O)[C@@]2(c3cc(C#CCCO)ccc31)[C@H](C(=O)NC[C@H](O)c1ccccc1)[C@H]1C(=O)O[C@H](c3ccccc3)[C@H](c3ccccc3)N1[C@@H]2c1ccccc1OCCO`, the composite z-score in test [1] was -0.0841; in [2], 0.284; in [3] it was -0.0048; in test [4], 0.486; in test [5] it was 1.48; in test [6], 0.96. Also, the composite z-score in [7] is 1.31; in test [9], 0.62; in test [10], -0.0994; in [11], 1.53; in test [15], 2.62; in test [17], -0.0437. For the same compound, the figures for the composite z-score in test [18], in [19] and in test [20] were 1.42, 1.07 and 0.13, respectively. In addition, the z-score in test [8] was -0.154 (inactive); in test [12] it was 1.06 (inactive); in [13] it was 0.578 (inactive); in [14], 2.4 (inactive); in [16], 0.636 (inactive).

Turning to `COC(=O)[C@@]1(Cc2ccccc2)[C@H]2c3cc(C(=O)N4CCCC4)n(Cc4ccc(OC(F)(F)F)cc4)c3C[C@H]2CN1C(=O)c1ccccc1`, the composite z-score in test [1] is 1.38; in [2] it was -0.277; in [3], 0.337; in [4], 0.42; in test [5], 1.72; in test [6], 1.62. Further, the composite z-score worked out at 1.18 in [7]; 1.73 in [9]; 0.405 in test [10]; 0.325 in [11]; 3.29 in test [15]; 0.961 in test [17]. Besides, the figures for the composite z-score in test [18], in [19] and in test [20] were 0.0283, 1.04 and 0.647, respectively. For the same compound, the z-score is 0.705 (inactive) in test [8]; 1.54 (inactive) in test [12]; 1.5 (inactive) in test [13]; 3.42 (inactive) in test [14]; -1.43 (inactive) in test [16].

Take `CCCC=C(CCC)[C@@H](NC(=O)Cc1ccccc1)c1ccc(C(=O)OC)cc1`: the composite z-score is 1.22 in test [1]; -0.0985 in test [2]; 0.254 in [3]; 0.536 in test [4]; 1.13 in test [5]; 0.807 in test [6]. The composite z-score was found to be 0.606 in test [7]; 0.94 in test [9]; 3.03 in test [10]; 0.658 in test [11]; 1.54 in [15]; 1.1 in test [17]. The composite z-score in [18] worked out at 0.234; in test [19], 0.505; in [20] it was 0.577. Also, the z-score in test [8] is -0.26 (inactive); in test [12] it was 0.761 (inactive); in test [13], 0.847 (inactive); in test [14], 0.762 (inactive); in test [16] it was -0.556 (inactive).

For the compound `CN(C)CCCCNC(=O)[C@H]1C[C@H]2C(=O)N[C@@H](CCCC[N+](C)(C)C)C(=O)N2[C@H]1c1cccc(OCCO)c1`, the composite z-score in test [1] is -0.235; in test [2], 1.09; in [3] it was -0.116; in test [4], -0.0012; in [5], -0.606; in [6], 0.417. Besides, the composite z-score in [7] was 1.26; in test [9], -0.268; in [10], -0.0994; in test [11], 1.53; in [15] it was 2.05; in test [17] it was -0.204. For the same compound, the figures for the composite z-score in [18], in test [19] and in [20] were 1.35, 0.907 and -0.0733, respectively. Further, the z-score in [8] was 2.9 (inactive); in test [12], -0.359 (inactive); in [13], 0.276 (inactive); in [14], -0.702 (inactive); in test [16], 0.305 (inactive).

Regarding `O=C1O[C@H](c2ccccc2)[C@H](c2ccccc2)N2[C@H]1[C@@H](C(=O)N1CCN(c3ncccn3)CC1)[C@]1(C(=O)Nc3ccc(C#CCCO)cc31)[C@H]2c1ccc(OCCO)cc1`, the composite z-score in test [1] was 0.0379; in test [2], 1.26; in [3], 0.0229; in [4] it was 1.26; in test [5], 1.53; in [6], 0.826. The composite z-score in test [7] is 0.995; in test [9] it was 1.35; in [10], -0.0994; in [11], 1.54; in test [15], 3.13; in [17] it was 0.152. Moreover, the values for the composite z-score in test [18], in test [19] and in [20] were 1.47, 1.1 and 0.155, respectively. Besides, the z-score in test [8] was 0.0862 (inactive); in [12], 0.987 (inactive); in test [13], 1.14 (inactive); in [14], 4.15 (inactive); in [16], 0.132 (inactive).

Turning to `COc1ccc(C(=O)Nc2ccc(CN3C(=O)[C@]4(O[C@H](CCn5cc([C@H](O)c6ccccc6)nn5)[C@@H]([Si](C)(C)c5ccc(OC)cc5)[C@@H]4C)c4ccccc43)cc2)cc1`, the composite z-score in test [1] was 0.804; in test [2], 0.0963; in [3], -0.172; in test [4], -0.161; in test [5], -0.284; in test [6] it was 0.178. Also, the composite z-score is 0.923 in test [7]; 0.198 in test [9]; -0.0994 in test [10]; 0.466 in test [11]; 0.658 in test [15]; 0.101 in [17]. In addition, the composite z-score in test [18] was 0.341; in test [19] it was -0.047; in [20] it was -0.169. In addition, the z-score is -0.855 (inactive) in [8]; -0.0933 (inactive) in [12]; -0.262 (inactive) in test [13]; 1.61 (inactive) in [14]; -0.615 (inactive) in [16].
